biological target: T1, Ems (Drosophila melanogaster, UniProt P18488 373-462); test: FP; 33 mM phosphate pH 7.0, 90 mM NaCl, 0.01% Tween 20, 0.1 mM DTT, 0.5% agarose; room temperature; conditions: tags: N-GST (pGEX-6P-1, kept); dsDNA, one strand shown
T1 sequence: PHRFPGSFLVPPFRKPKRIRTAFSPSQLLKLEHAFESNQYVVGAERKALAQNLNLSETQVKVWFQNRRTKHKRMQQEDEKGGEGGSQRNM

Row | Sequence | binding signal | Kd
1 | CACGTCATTAGCTCA | 1.28 Kd / Kd of best base at the position | –
2 | CACGTAATCAGCTCA | 40.1 Kd / Kd of best base at the position | –
3 | CACGTAATTAGCTCC | 3.56 Kd / Kd of best base at the position | –
4 | CACGTAATTGGCTCA | 8.18 Kd / Kd of best base at the position | –
5 | CACATAATTAGCTCA | 1.34 Kd / Kd of best base at the position | –
6 | CACGGAATTAGCTCA | 38.4 Kd / Kd of best base at the position | –
7 | CACGTATTTAGCTCA | 11.1 Kd / Kd of best base at the position | –
8 | CACGTAATTATCTCA | 1.9 Kd / Kd of best base at the position | –
9 | CACGTAATTAGTTCA | 3.85 Kd / Kd of best base at the position | –
10 | CACGTAACTAGCTCA | 72.2 Kd / Kd of best base at the position | –
11 | CACGTAATTAGCTCA | – | ~1.7 nM
12 | CACGTAATTAGCCCA | 4.42 Kd / Kd of best base at the position | –
13 | CACGTAATTAGGTCA | 7.3 Kd / Kd of best base at the position | –
14 | CACGTAAGTAGCTCA | 63.6 Kd / Kd of best base at the position | –
15 | CACGTAATTAGCTGA | 4.73 Kd / Kd of best base at the position | –
16 | CACGAAATTAGCTCA | 16.8 Kd / Kd of best base at the position | –
17 | CACGTAAATAGCTCA | 54.5 Kd / Kd of best base at the position | –
18 | CACGTAATTAACTCA | 9.76 Kd / Kd of best base at the position | –
19 | CACGTAGTTAGCTCA | 74.7 Kd / Kd of best base at the position | –
20 | CACGTAATTACCTCA | 1.46 Kd / Kd of best base at the position | –

Row | Sequence | binding signal | Kd
21 | CACGTACTTAGCTCA | 47.3 Kd / Kd of best base at the position | –
22 | CACGTAATGAGCTCA | 6.94 Kd / Kd of best base at the position | –
23 | CATGTAATTAGCTCA | 1.24 Kd / Kd of best base at the position | –
24 | CACTTAATTAGCTCA | 2.71 Kd / Kd of best base at the position | –
25 | CACGTGATTAGCTCA | 30.7 Kd / Kd of best base at the position | –
26 | CACCTAATTAGCTCA | 1.08 Kd / Kd of best base at the position | –
27 | CGCGTAATTAGCTCA | 1.07 Kd / Kd of best base at the position | –
28 | CACGTAATTAGCACA | 5.4 Kd / Kd of best base at the position | –
29 | CACGTAATTCGCTCA | 43.1 Kd / Kd of best base at the position | –
30 | CAGGTAATTAGCTCA | 1.11 Kd / Kd of best base at the position | –
31 | CACGTAATAAGCTCA | 35.3 Kd / Kd of best base at the position | –
32 | CCCGTAATTAGCTCA | 1.04 Kd / Kd of best base at the position | –
33 | TACGTAATTAGCTCA | 1.04 Kd / Kd of best base at the position | –
34 | CACGTAATTAGATCA | 2.14 Kd / Kd of best base at the position | –
35 | CACGTAATTAGCGCA | 6.39 Kd / Kd of best base at the position | –
36 | AACGTAATTAGCTCA | 1.04 Kd / Kd of best base at the position | –
37 | CACGTTATTAGCTCA | 26.4 Kd / Kd of best base at the position | –
38 | CACGTAATTTGCTCA | 10.5 Kd / Kd of best base at the position | –
39 | GACGTAATTAGCTCA | 1.01 Kd / Kd of best base at the position | –
40 | CACGCAATTAGCTCA | 2.2 Kd / Kd of best base at the position | –

Source: article PMC5913336, “True equilibrium measurement of transcription factor-DNA binding affinities using automated polarization microscopy”
